88 molecules from PubChem BioAssay AID463173 (ICCB-Longwood Screening Facility, Harvard Medical School, 2010) can be followed below.

In all, about 52,000 compounds went through this assay and about 4,300 (8.3%) were called active. This is one part of a sample in which actives are shown more often than they occur. A number with no mark means an inactive call. Rule as the data show it: active = survival mostly below about 52% (no sharp cut-off); inactive = mostly above about 56%.

This assay deals with DeltatarO mutant. The assay is described as follows: S. aureus survival, RN4220 and DeltatarO strains – OD600, teichoic acid synthesis inhibitors, primary screen (AID 463173). The note with it: S. aureus RN4220 wild type/DeltatarO growth, OD600, 18 h, active compounds read low, screened at 18.75 µg/mL (by protocol).
Regarding `COc1ccc(CCNC(=O)C(C)n2nc(C)c3sc4ccccc4c3c2=O)c(OC)c1` (stereo not drawn), the survival is 58%.

As for `COc1cc(C(=O)Oc2c(Sc3ccccc3)c(C)nn2-c2ccccc2)cc(OC)c1OC`, the survival is 83%.

In the case of `O=C(Nc1cccc(-n2cnnn2)c1)c1ccccc1`, the survival was 95%.

As for `CCc1ccccc1N1C(=O)N(CC(=O)c2ccc(OC)cc2)c2ccccc2S1(=O)=O`, the survival was 79%.

With `CCOCCCNC(=O)C1CCCN(Cc2nc(-c3ccc(CC)cc3)oc2C)C1` (stereo not drawn), the survival is 76%.

With `CCOC(=O)N1CCC(NC(=O)c2cnn(-c3ccc(C)cc3)c2-n2cccc2)CC1`, the survival was 69%.

For `CCOc1ccc(OCC)c(NC(=O)c2cc(-c3cccs3)nc3ccccc23)c1`, the survival is 85%.

For `CCOC(=O)c1ccc(N2CCN(c3cccc(OC)c3)CC2)c(NC(=O)Nc2ccc(OCC)cc2)c1`, the survival was -5% (active).

As to `CCN1CCN(CCCNC(=O)c2cnn(-c3ccc(OC)cc3)c2C2CCN(C(=O)OC(C)(C)C)CC2)CC1`, the survival was 95%.

Consider `COc1cccc(COC(=O)c2ccc(-c3nnn(Cc4cccc(OC)c4)n3)cc2)c1`, for which the survival was 67%.

`COc1ccc(/C=C(\C#N)C(=O)NCc2ccco2)cc1C`: the survival was 80%.

Take `Cc1cccc(CNC(=O)Cn2c(-c3cccs3)cc3ccccc32)c1`: the survival is 116%.

On to `O=C(O)CCc1ccc(-c2ccccc2)n1-c1cccc(Br)c1`, for which the survival was 65%.

In the case of `C#CCOc1c(Br)cc(C2C(C(=O)OC)=C(C)NC3=C2C(=O)c2ccccc23)cc1OCC` (stereo not drawn), the survival was 62%.

As to `CC(C)C12CN3CC(C(C)C)(CN(C1)C3c1ccc(Cl)cc1)C2=O` (stereo not drawn), the survival is 39% (active).

Regarding `O=C(NCC1CCCO1)C12CC3CC(CC(C3)C1)C2` (stereo not drawn), the survival is 109%.

In the case of `Cc1cc(C)nc(NC(=O)C(c2ccccc2)c2ccccc2)n1`, the survival is 115%.

As to `COc1cc(-c2nc(-c3ccccc3)c(-c3ccc(Br)cc3)[nH]2)cc(OC)c1O`, the survival is 0% (active).

Turning to `CCOC(=O)N1N=C(C)CC1(O)c1ccccc1` (stereo not drawn), the survival is 90%.

Take `O=C(Cn1cnc2onc(-c3ccc(F)cc3)c2c1=O)Nc1ccc(F)c(Cl)c1`: the survival is 84%.

Turning to `Cc1cc(-c2ccccc2)n2nc(N)nc2n1`, the survival is 99%.

Regarding `COc1ccccc1NC(=O)C1=C(C)Nc2nc(SCc3cc(C)ccc3C)nn2C1c1ccccc1` (stereo not drawn), the survival was 116%.

Regarding `COc1ccc(S(=O)(=O)Nc2ccc(-c3cn4c(C)csc4n3)cc2)cc1`, the survival is 94%.

For `CC(=O)Nc1nonc1-c1nnc(SCC(=O)Nc2cccc(C)c2C)n1-c1ccccc1`, the survival was 61%.

Turning to `O=C(NCCc1ccccc1)c1ccc2c(c1)N(Cc1c(F)cccc1Cl)C(=O)CS2`, the survival was 54%.

On to `CCOC(=O)c1cnc(NCc2ccc(OC)cc2OC)c2ccccc12`, for which the survival is 86%.

In the case of `CCN1C(=O)CC(n2c(C)nc3ccccc32)C1=O` (stereo not drawn), the survival is 96%.

Turning to `Cc1cc(=O)n(CC(=O)N2CCCc3ccccc32)c2c1c(C)nn2-c1cccc(F)c1`, the survival is 85%.

Regarding `CCNc1ccc(-c2nc(-c3ccco3)no2)cc1[N+](=O)[O-]`, the survival is 51%.

For `Cc1cccc2sc(N(CCN(C)C)C(=O)c3ccc4c(c3)OCCO4)nc12`, the survival was 119%.

With `COc1ccc(-c2ccc(=O)n(CC(=O)NCCc3ccccc3)n2)cc1`, the survival is 70%.

On to `Cc1ccc2c(c1)-c1onc(C(=O)N3CCN(c4cc(C)ccc4C)CC3)c1CO2`, for which the survival was 66%.

`CCOc1ccc(NC(=O)CSc2oc(-c3ccc(F)cc3)nc2S(=O)(=O)c2ccc(C)cc2)cc1`: the survival was 63%.

Turning to `O=C(c1cc(-c2cccc(Cl)c2)on1)N1CCN(c2ccccc2)CC1`, the survival was 23% (active).

`COc1cccc(-c2nc(SCC(=O)Nc3ccc4c(c3)OCCO4)c(-c3ccccc3)[nH]2)c1`: the survival is 54%.

Turning to `Cc1ccc(CNC(=O)CSc2ncc(S(=O)(=O)c3ccc(Br)cc3)c(=O)[nH]2)cc1`, the survival is 125%.

For `CCN1CCN(c2cc(C)c3cc(NC(=O)/C=C/c4ccc(C)cc4)ccc3n2)CC1`, the survival was 52%.

For the molecule `Cc1c(C(=O)Nc2ccccc2)sc2ncn(CC(=O)N3CCOCC3)c(=O)c12`, the survival is 87%.

Regarding `COc1ccc(-c2cc(C(F)(F)F)n3nc(C(=O)Nc4cccc(C(F)(F)F)c4)c(Br)c3n2)cc1`, the survival was 73%.

Regarding `Cc1c(C#N)c2ccccc2n1CC(=O)NC1CCCCCC1`, the survival is 72%.

With `C=CCN(CC=C)C(=O)COc1ccc(Cl)cc1Cl`, the survival is 73%.

Regarding `COc1cccc(CNCCSc2nnnn2C)c1OCc1ccccc1`, the survival is 79%.

Turning to `CCOC(=O)c1cc(-c2ccc(C)cc2)n(CCC(=O)Nc2ccc(C(C)C)cc2)c1C`, the survival was 61%.

Regarding `O=[N+]([O-])c1ccc(C(c2sc3nc(-c4ccco4)nn3c2O)N2CCN(Cc3ccccc3)CC2)cc1` (stereo not drawn), the survival is 79%.

On to `c1ccc(CSc2nc3ncccc3[nH]2)cc1`, for which the survival was 93%.

Take `Cc1ccc(NC(=O)C(CC(C)C)N2Cc3ccccc3C2=O)cc1F` (stereo not drawn): the survival was -5% (active).

As to `Cc1ccc(NC(=O)C(C)Sc2n[nH]c(-c3ccccc3O)n2)cc1` (stereo not drawn), the survival was 23% (active).

Regarding `CNC(=O)c1ccc(CN2CCc3ccccc3C2)cc1`, the survival is 100%.

As for `COc1cc(NC(=O)CSc2nc3nc(C)c(Cc4ccccc4)c(C)n3n2)cc(OC)c1OC`, the survival was 80%.

`CCSc1ncc(Cl)c(C(=O)Nc2nnc(CC)s2)n1`: the survival is 72%.

Regarding `O=C1/C(=C/C2=Cc3ccccc3OC2)SC(=S)N1C1CCS(=O)(=O)C1` (stereo not drawn), the survival was 44% (active).

Take `COc1ccc(-c2[nH]c(-c3ccc(O)cc3)nc2-c2ccccc2)cc1`: the survival was 3% (active).

As to `O=C(NCc1ccco1)C1CCC(N2C(=O)c3ccccc3C2=O)CC1` (stereo not drawn), the survival was 63%.

Consider `CCNC(=O)c1cc2n(n1)CCCN(Cc1ccc(C)cc1)C2=O`, for which the survival is 49%.

For `CCOC(=O)c1cnc2c(ccc3ccccc32)c1Nc1ccc(Cl)cc1`, the survival is 23% (active).

Regarding `Cc1ccc(NC(=O)CCN2CCN(CCO)CC2)cc1C`, the survival is 54%.

For `C=CCNCc1cc2cc(OCC)ccc2[nH]c1=O`, the survival was 97%.

On to `CC1CCC(NC(=O)c2ccc(CS(=O)(=O)c3cccc(C(F)(F)F)c3)o2)CC1` (stereo not drawn), for which the survival was 75%.

Regarding `COc1ccc(-c2cc(C(F)(F)F)nc(SCC(=O)N(C)Cc3ccccc3)n2)cc1`, the survival is 44%.

Take `CCN(C(=O)CSc1nc(-c2ccc(C(C)C)cc2)no1)c1cccc(C)c1`: the survival is 84%.

Regarding `Cc1c(Cl)ccc2sc(N3CCN(C(=O)CCS(=O)(=O)c4ccc(F)cc4)CC3)nc12`, the survival was 0% (active).

With `COc1ccc(C2CC(=O)N(Cc3ccc(F)cc3)c3ccccc3S2)cc1` (stereo not drawn), the survival is 28% (active).

Turning to `COc1ccc(CCN2C(=O)c3[nH]nc(-c4ccccc4O)c3C2c2ccc(O)c(OC)c2)cc1` (stereo not drawn), the survival is 30% (active).

On to `CCOC(=O)CC(NC(=O)CCc1c(C)nc2ncnn2c1C)c1ccc(OC(C)C)cc1` (stereo not drawn), for which the survival is 114%.

On to `O=C(OCCN1CCOCC1)c1ccccc1`, for which the survival was 88%.

On to `Cc1ccc2c(c1)cc1c(=O)n(CC(=O)N3CCCCC3)nc(C)n12`, for which the survival is 90%.

Consider `CC(C)c1ccc(C2c3c(-c4ccccc4O)n[nH]c3C(=O)N2Cc2ccncc2)cc1` (stereo not drawn), for which the survival is 88%.

As to `COc1ccc(C2=C(C)C(=NCCCN3CCN(c4cc(Cl)ccc4C)CC3)NS2(=O)=O)cc1`, the survival was 59%.

Turning to `Cn1c(=O)c2c(-c3ccc(Br)cc3)n(CCc3ccccc3)cc2n(C)c1=O`, the survival is 89%.

With `CCC(=O)N1CCc2cc(S(=O)(=O)CCC(=O)Nc3ccc(OC(F)(F)F)cc3)ccc21`, the survival was 83%.

Take `COc1ccc(C(=O)CC2(O)C(=O)N(Cc3cccc(C(F)(F)F)c3)c3ccccc32)cc1` (stereo not drawn): the survival was 33% (active).

Turning to `O=C(NCC12CC3CC(CC(C3)C1)C2)c1cc2nc(-c3ccccc3)cc(C(F)(F)F)n2n1`, the survival was -4% (active).

For the molecule `Cc1nc(C)c(-c2ccc(SCC(=O)Nc3ccc(Br)cc3)nn2)s1`, the survival was 101%.

`Cc1ccc(CN(Cc2ccco2)C(=O)c2oc3c(C)c(C)ccc3c2C)cc1`: the survival is 50%.

Regarding `CCN1C(=O)CC(C(=O)Nc2ccc(OC)cc2)SC1=Nc1ccc(C)c(C)c1` (stereo not drawn), the survival is 50%.

For the molecule `COc1ccc(-n2nc3cc(C)c(NC(=O)c4ccc(-c5ccc(Cl)cc5)o4)cc3n2)cc1`, the survival was 45%.

As to `COc1ccccc1-c1noc(-c2ccc(N3CCN(c4ccccc4)CC3)c([N+](=O)[O-])c2)n1`, the survival was 44% (active).

With `CSc1ncc(C(=O)NCc2ccccc2)c(-c2ccccc2)n1`, the survival is 37% (active).

Take `Cc1c(C(=O)O)oc2c1-c1nn(Cc3ccccc3Cl)cc1CC2`: the survival was 80%.

Take `CCN(c1ccccc1)c1nnc(NC(=O)Nc2ccc(Br)c(C)c2)s1`: the survival was 89%.

On to `COc1ccc(NC(=O)CSc2nc3ccccc3n2CC(=O)N(C)c2ccc(F)cc2)cc1`, for which the survival was 87%.

On to `O=C(CSc1nc(-c2ccccc2)[nH]c1-c1ccccc1)Nc1ccc2c(c1)OCO2`, for which the survival is 67%.

Regarding `CCCS(=O)(=O)NCCc1sc2nc(-c3ccc(F)cc3)nn2c1C`, the survival was 76%.

On to `CCN(CCCNC(=O)c1cc2c(=O)n(CC)c3ccccc3c2s1)c1ccccc1`, for which the survival was 47% (active).

On to `CCCCNc1cc(N2CCN(C3CCCCC3)CC2)c2noc3c2c1C(=O)c1ccccc1-3`, for which the survival is -5% (active).

With `COc1cccc(NC(=O)Cn2nnc(C(=O)NCCc3ccccc3)c2N)c1`, the survival is 144%.

With `O=C(CN1C(=O)COc2ccc(S(=O)(=O)N3CCOCC3)cc21)N1CCN(c2ccc(F)cc2)CC1`, the survival is 99%.

With `COc1cccc(CNC(=O)C2CCN(c3ncnc4c3nc3n4CCCCC3)CC2)c1`, the survival is 86%.
